Screening results (PubChem)
Rows were chosen to be rich in hits. Some 7.3% of all compounds tested hit in one or more screens of this group.
Vaccinia mCherry: inhibitors of vaccinia virus infection (mCherry reporter signal). actives 0.63% (n = 310,000). AID 720579. Vaccinia virus mCherry reporter infection, fluorescence. Potency, µM (highest dose often 36.5 µM), without a hit: at the highest dose activity change, negative = inhibition, hits mostly inhibitors; calls by dose curve; tested in A549 cells; note: potency is the fitted concentration of half-maximal effect; nearly all actives have a fitted effect of over 35% in size
HCMV inh: inhibitors of human cytomegalovirus; actives 4.5% (n = 410,000); activity change, negative = inhibition, % at 57.5 µM; HFF cells, HCMV-luciferase reporter, 72 h; hits give low values; in the data active = activity change below about -60%; inconclusive = no clear call, values can overlap the other calls; inactive = above about -39%
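Two-dose cell screen: HFF monolayers treated with compounds and infected with luciferase-expressing HCMV at 1 PFU/cell, 72 h at 37C, then lysed for luciferase measurement.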
Vaccinia Venus: inhibitors of vaccinia virus (Venus reporter). Vaccinia virus Venus reporter expression, fluorescence. Potency, µM (highest dose often 36.5 µM), for inactives: at the highest dose activity change, negative = inhibition, actives largely listed as inhibitors. actives 0.46% (n = 330,000); calls by dose curve; tested in A549 cells; note: potency is the fitted concentration of half-maximal effect; nearly all actives have a fitted effect of over 30% in size
FMDV antiviral: blocks foot and mouth disease virus; AID 1159524; Potency, µM (titrated, usually from 57.9 µM), for the others: at the top dose activity change, negative = inhibition, usual class: inhibitors; FMDV antiviral cell-based qHTS; actives 1.2% (n = 410,000); calls by dose curve; tested in HEK293T cells; note: read-out not given here; potency is the fitted concentration of half-maximal effect; nearly all actives have a fitted effect of over 45% in size
HCV inh: HCV inhibition. Huh7.5.1 HCVcc-Cre infection, luciferase reporter, 44 h. Potency, µM (series often up to 41.8 µM), for inactives: top-dose activity change, negative = inhibition, most hits filed as inhibitors. actives 3.4% (n = 340,000). AID 651820; active = well fitted inhibition curve with a large enough effect; inconclusive = small, poorly fitted or top-dose-only effect, or another doubt; inactive = no such curve, though single readings can be large or run the other way; note: potency is the fitted concentration of half-maximal effect
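Cells seeded at 1,000/well and cultured 4 h, then compounds added followed by HCVcc-Cre virus (~0.5 moi). After 44 h further culture, luciferase substrate was added, plates held 15 min at room temperature, and luminescence read for 15 sec.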
The depositor's hits bear a star; i = inactive; ? = inconclusive; . = no result given; [ ] = remark or other dose. % is set by controls: 0 for no effect and ±100 for the full control effect.

SMILES	Vaccinia mCherry	HCMV inh	Vaccinia Venus	FMDV antiviral	HCV inh
Clc1ccc(-n2ncc3c(N4CCCC4)ncnc32)cc1	-1.6%	-66.1*	-11.1%	10µM*	41.9%
CSc1ccccc1OCc1cc(C(=O)NCc2cccc(C)n2)no1	.	69.2	.	13.1%	?
COc1ccc2cc(CNCc3nonc3C)c(N3CCCC(CO)C3)nc2c1 (stereo unspecified)	-12.4%	.	-4.3%	13.5%	.
C[C@]12CCC3[C@@H](CC[C@@H]4C[C@H](O)CC[C@]34C)[C@@H]1CCC2=O (stereo partly specified)	i	-74.7*	-18.3%	-0.6%	15.9%
COC(=O)C1CCCCN1Cc1ccc2c(c1)CN(C(=O)c1cc(C)nc3cc(F)ccc13)CCO2 (stereo unspecified)	-8.4%	.	-2.1%	-23.0%	.
Cc1nc(CC(=O)NCC2Cc3cc(F)cc(-c4ccc(F)c(C)c4)c3O2)cs1 (stereo unspecified)	-10.3%	.	-3.5%	-5.4%	.
Brc1ccc(N/N=C(/N=Nc2nn[nH]n2)c2ccccc2)cc1	?	-99.6*	12.6µM*	-23.4%	5.62µM*
CC(NC(=O)/C(C#N)=C/c1ccc(Cl)c([N+](=O)[O-])c1)c1ccccc1 (stereo unspecified)	.	-99.5*	.	31.6µM*	35.5µM*
Cc1ccc2nc(-c3ccc(C)o3)c(Nc3ccc(Cl)cc3)n2c1	-7.9%	.	-1.4%	.	.
Cc1cc(NC(=O)Nc2ccccc2F)ccc1Br	-7.8%	-19.4	?	-7.7%	12.6µM*
C/C(=N/Nc1cc(-c2ccccc2)nc(-c2ccccc2)n1)c1ccc(O)cc1	?	-65.4*	?	5.1%	?
CCCS(=O)(=O)NC(=O)C1(C)CCCN(C(=O)c2cc(C)n(C(C)(C)C)n2)C1 (stereo unspecified)	37.8%	-64.5*	5.8%	4.8%	.
COc1ccc(-c2noc(-c3ccc(N4CCN(c5ccccc5OC)CC4)c([N+](=O)[O-])c3)n2)cc1	1.2%	2.3	10.9%	-5.7%	.
CCCN(CCC)C(=O)CSc1nc2ccccc2c(=O)n1CC1COc2ccccc2O1 (stereo unspecified)	.	-8.7	.	6.5%	?
CCC(C)(C)n1nnnc1C(c1cccs1)N1CC=C(c2ccc(F)cc2)CC1 (stereo unspecified)	-23.3%	-63.1*	-26.2%	.	?
CS(=O)(=O)c1ccc(C(=O)OCC(=O)NCC2CCCO2)cc1[N+](=O)[O-] (stereo unspecified)	-14.4%	.	-13.9%	.	.
Cc1cnc(-n2ncc(C(=O)NCCCc3ccncc3)c2C)nc1-c1ccc(F)cc1	-41.7%	.	?	3.3%	.
COC(=O)CCC(=O)NN1C(=O)c2ccccc2C1=O	.	-68.2*	.	-23.6%	-2.1%
COc1cccc(CN(CC(=O)NCc2ccco2)C(=O)CNS(=O)(=O)c2ccccc2)c1	-15.5%	-61.4*	-7.5%	23.7%	12.8%
CCOC(=O)c1ccc([N+](=O)[O-])c(CS(=O)(=O)c2ccc(Cl)cc2)c1	.	4.5	.	-16.3%	-4.5%
COc1ccc(N=Nc2ccc(N)nc2N)cc1	?	254.9	-11.7%	42.3%	-0.9%
Cc1cc(OCc2nc(N)nc(N)c2-c2ccc(Cl)c(Cl)c2)ccc1[N+](=O)[O-]	0.891µM*	-100.1*	1µM*	25.1µM*	?
COC(=O)C1=C(C)N(Cc2ccc(C(F)(F)F)cc2)C(=NCc2ccccc2)NC1c1cccc(C(F)(F)F)c1 (stereo unspecified)	.	-101.2*	.	.	.
COc1ccc(-c2noc(-c3ccccc3C(=O)NCc3ccco3)n2)cc1OC	-1.2%	45.3	-0.1%	1.3%	5.62µM*
Cc1ccccc1N1CCN(C2CCCN(C(=O)c3cn4cccc(C)c4n3)C2)CC1 (stereo unspecified)	.	-32.0	.	44.7µM*	11.2µM*
SMILES	Vaccinia mCherry	HCMV inh	Vaccinia Venus	FMDV antiviral	HCV inh
Cc1cc(/C=c2\sc3nc4ccccc4n3c2=O)c(C)n1-c1ccc(C(=O)O)cc1	-4.9%	-37.3	5.7%	-5.3%	12.0%
COc1cc2c(cc1OC)C1(Nc3c-2c(-c2ccccc2)nn3-c2ccccc2)C(=O)Nc2ccccc21 (stereo unspecified)	-28.1%	-14.6	?	-29.0%	12.6µM*
Cc1nn(-c2ccccc2)c2sc(C(=O)N3CCCCC3)cc12	.	.	-22.3%	9.4%	?
COc1cccc(-c2nn(C)c3sc(C(=O)NCc4cc(OC)ccc4OC)cc23)c1	-26.9%	-24.5	-18.7%	?	.
CC1CCN(c2nc(-c3cccnc3)nc3scc(-c4ccccc4)c23)CC1	.	34.7	.	-4.2%	22.4µM*
CCOC(=O)C1=C(C)N(c2ccc(C)c(C)c2)C(=O)/C1=C\c1ccco1	.	5.5	.	-1.3%	?
COc1cccc(COc2cc3ccccc3nc2C)c1	.	-79.5*	.	?	5.62µM*
C=CCn1c(SCC(=O)c2cccs2)nc2sc(C)cc2c1=O	-29.3%	-34.9	-21.5%	31.6µM*	?
c1ccc2c(c1)sc[n+]2CCC1CCCCC1	-7.2%	.	-5.9%	.	.
CSCCC(NC(=O)c1ccccc1)C(=O)N1CCN(C(c2ccccc2)c2ccccc2)CC1 (stereo unspecified)	?	-18.7	?	?	12.6µM*
CCN(c1ccccc1)S(=O)(=O)c1ccc(OC)c(NC(=O)Cc2ccc(OC)c(OC)c2)c1	.	-26.2	.	?	6.31µM*
CCOC(=O)c1nnc(-c2cccs2)nc1Oc1ccc(Cl)cc1	-23.5%	34.3	-22.6%	28.2µM*	5.7%
COc1cccc(C(=O)N(Cc2ccco2)c2ccccn2)c1	-16.8%	-0.1	-8.9%	21.8%	.
COc1ccc2c(c1)-c1nc(-n3ncc(C(=O)NC(C)(C)CO)c3C3CC3)ncc1CC2	-17.5%	.	-1.4%	-19.7%	.
COc1ccc2c(c1)oc(=O)c1ccccc12	28.7%	20.2	19.8%	26.9%	?
CCOC(=O)/C=C/[C@@H](C)NC(=O)C(F)(F)F	.	-21.5	.	.	.
CC(=O)C(C)n1c(CN(C)Cc2ccccc2)nc2c1c(=O)n(C)c(=O)n2C (stereo unspecified)	i	-1.5	-2.2%	-15.5%	?
CN(C)c1ccc(N/C(=N\S(=O)(=O)c2cccs2)c2ccccc2)cc1	.	-67.9*	.	42.2%	?
COc1ccc2c(c1)CCc1cnc(-n3ncc(C(=O)N(C)CC4CCCN(C)C4)c3C)nc1-2 (stereo unspecified)	-7.8%	.	-8.0%	-5.9%	.
Cc1ccc2cc(/C=C(\C#N)C(N)=O)c(N3CCCCC3)nc2c1	.	0.2	.	-15.7%	14.1µM*
O=C(Nc1ccc(S(=O)(=O)N2CCN(Cc3ccccc3)CC2)cc1)c1cnccn1	.	-85.9*	.	?	6.31µM*
